The list is not random: actives were taken first. Their share in the collection is about 10%.
ALOX12 inhib – inhibitors of human 12-lipoxygenase (ALOX12) | purified 12-hLO, xylenol orange hydroperoxide absorbance | 150,000 compounds, 0.12% hits | AID 1452 | Potency, µM (doses to about 57.1 µM), without a hit: top-dose activity change, negative = inhibition, usual class: inhibitors | P18054; active = well fitted inhibition curve with a large enough effect; inconclusive = small, poorly fitted or top-dose-only effect; also: potency is read from the fitted curve at half-maximal effect; nearly all actives have a fitted effect of over 55% in size
Target sequence (P18054 whole entry, looked up): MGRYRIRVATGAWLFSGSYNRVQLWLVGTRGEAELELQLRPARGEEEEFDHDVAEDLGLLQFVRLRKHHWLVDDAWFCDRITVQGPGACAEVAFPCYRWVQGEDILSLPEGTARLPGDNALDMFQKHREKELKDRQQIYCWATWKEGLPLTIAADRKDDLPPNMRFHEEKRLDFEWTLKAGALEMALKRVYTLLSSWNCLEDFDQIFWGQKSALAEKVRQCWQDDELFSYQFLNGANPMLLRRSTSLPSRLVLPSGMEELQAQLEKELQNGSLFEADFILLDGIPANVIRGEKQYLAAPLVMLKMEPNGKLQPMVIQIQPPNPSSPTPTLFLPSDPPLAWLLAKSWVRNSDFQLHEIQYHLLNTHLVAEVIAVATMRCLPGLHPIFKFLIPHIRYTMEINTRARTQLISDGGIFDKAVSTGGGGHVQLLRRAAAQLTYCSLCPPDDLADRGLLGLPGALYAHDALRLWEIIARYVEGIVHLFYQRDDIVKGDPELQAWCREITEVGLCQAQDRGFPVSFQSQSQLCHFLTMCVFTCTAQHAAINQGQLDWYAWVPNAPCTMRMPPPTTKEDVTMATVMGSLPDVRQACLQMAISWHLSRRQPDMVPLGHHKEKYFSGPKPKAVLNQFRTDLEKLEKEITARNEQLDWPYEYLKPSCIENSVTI
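Hydroperoxide output read as Fe(III)-xylenol orange absorbance, 573-to-405 nm ratio, after 30 min reaction with 40 uM arachidonic acid. Enzyme: 150 nM purified human 12hLO, 15 min compound preincubation; 25 mM Hepes pH 7.0, room temperature.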
ALDH1A1 block – inhibitors of human aldehyde dehydrogenase 1A1 | Purified ALDH1A1, NADH fluorescence, propionaldehyde substrate | Potency, µM (series often up to 75.3 µM), for the others: at the top dose activity, negative = inhibition, hits mostly inhibitors | 220,000 compounds, 7.3% hits | AID 1030;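 also: potency is read from the fitted curve at half-maximal effect; plate controls were no enzyme wells and a reference inhibitor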
HPGD block – HPGD (human) dehydrogenase inhibition. AID 894. purified HPGD, NADH fluorescence kinetic, PGE2 substrate. 150,000 compounds, 4.3% hits. Potency, µM, without a hit: top-dose activity change, negative = inhibition, usual class: inhibitors; also: potency is read from the fitted curve at half-maximal effect
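20 nM HPGD preincubated 15 min at room temperature with compound in 50 mM Tris-HCl pH 8, 0.01% Tween 20. Started with 1 mM NAD+ and 30 uM prostaglandin E2; NADH fluorescence (360/450 nm) read 5 times over 30-s intervals, last minus first.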
PNC inhibitor – inhibitors of perinucleolar compartment assembly | PC3M PTB-GFP, PNC prevalence imaging, 16 h; hits give low values | activity change (PNC), negative = inhibition, % at 10 µM | 140,000 compounds, 3.1% hits;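 active = readout at or below -70, meaning at least 70% loss of cells showing the perinucleolar compartment, a nuclear body marking cancer cells; inconclusive = readout between -30 and a set limit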;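 also: plate controls were DMSO wells for no effect and camptothecin positive control wells for full effect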
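PC3M cells stably expressing PTB-GFP, 750–1000 cells/well, treated 16 h at 37 °C with compound (23 nl of library stock), in duplicate. After paraformaldehyde fixation and Hoechst stain, imaged at 20x; PNC prevalence scored by image analysis.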
LMNA splice mod – modulators of lamin A splicing; HeLa LMNA splicing GFP/RFP minigene ratio, 48 h; Potency, µM (highest dose often 46.1 µM), for inactives: top-dose ratio change, negative = inhibition, hits mostly inhibitors; 200,000 compounds, 0.01% hits; active = well fitted inhibition curve with a large enough effect in the signal ratio, with a control signal flat, not every such curve was filed as active; inconclusive = small, poorly fitted or top-dose-only effect, or effect the other way, or a change in a side signal; the % refers to the signal ratio; also: potency is read from the fitted curve at half-maximal effect
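S3 HeLa stable clones carrying a lamin A-EGFP splicing minigene plus DsRed2 were seeded at 600 cells/well in Opti-MEM with 2% FBS, pin-dosed and incubated 48 h at 37°C. Acumen cytometry (488 nm) gave the GFP/RFP total-intensity ratio.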
Starred values were filed as active, the others as inactive; ? = inconclusive; nt = no result given; [ ] = dose if it differs, or a comment. Unless noted, calls follow the shape of the dose curve; as a rule, active = well fitted inhibition curve with a large enough effect (not every such curve was filed as active); inconclusive = small, poorly fitted or top-dose-only effect, or another doubt; inactive = no such curve, though single readings can be large or run the other way. Unless noted, % is scaled to controls: 0 for no effect and ±100 for the full control effect.

SMILES	ALOX12 inhib	ALDH1A1 block	HPGD block	PNC inhibitor	LMNA splice mod
O=c1oc2ccccc2c(O)c1/C=N/c1nc(-c2ccc(O)c(O)c2)cs1	-14%[11.4 µM]	3.5µM*	-24%	nt	nt
N#CC1=C(SCC(=O)c2ccc(Br)cc2)NC2=C(C(=O)CCC2)C1c1ccco1 (stereo unspecified)	?	?	-23%	11	-1%
C=CCn1c(SCC(=O)c2ccc(OC)cc2)nnc1-c1cc2cccc(OC)c2o1	-8%	-10%	2%	-123*	-6%
Cc1ccc(C(=O)Nc2nc(C)c(C(=O)Nc3ccc4c(c3)CCC4)s2)cc1	0%	?	?	-89*	?
COc1c(O)cc2c(=O)oc3c(OC)c(O)cc4c(=O)oc1c2c34	nt	?	5µM*	nt	nt
CCc1ccc(CNC(=O)c2cnc3sc(N4CCCCCC4)nn3c2=O)cc1	nt	nt	nt	nt	1%[46 µM]
C/C(=N\NC(=S)NCCc1ccccc1)c1ccc(C)cc1	14µM*	-4%	-19%	246	?
N[C@H](Cc1cc(I)c(Oc2cc(I)c(O)c(I)c2)c(I)c1)C(=O)O	-20%[25.6 µM]	-7%[20.9 µM]	-5%	nt	?
COc1ccc(NC(=S)N(CCCN2CCOCC2)Cc2cn(C)c3ccccc23)cc1	-1%	0.56µM*	-15%	?	?
O=[N+]([O-])c1ccc(-c2nnc(-c3ccccc3)c(NCCCO)n2)cc1	0%	?	-18%	-85*	?
COc1ccc(S(=O)(=O)n2nc(-c3ccco3)nc2NCc2ccc(N(C)C)cc2)cc1	nt	nt	nt	nt	-16%[46 µM]
COc1ccc(C(=O)/C(=C\c2ccco2)N2C=CC=CC2=C(C#N)C#N)cc1	-11%	?	?	-26	?
CCOc1ccc(C(=O)NCC(C)C)cc1	-3%	11%	18µM*	7	4%
Cc1cc2oc(=O)cc(-c3ccccc3)c2c(C)c1-c1ccc(C#N)cc1	0%[0.00818 µM]	13µM*	-21%	nt	nt
O=C(CNc1cccc(Cl)c1)NNC(=S)NCc1ccccc1	nt	0%	nt	nt	-15%[46 µM]
COc1ccc(NC(=S)NNC(=O)Cn2nc([N+](=O)[O-])cc2C)cc1	-4%	-4%	-6%	-24	6%
CCCC(=O)N1CCN(c2ccc(NC(=S)NC(=O)c3cccc(C)c3)cc2)CC1	nt	20µM*	nt	nt	3%[46 µM]
CCC(=O)Nc1cccc2ccccc12	nt	0%	nt	nt	?
CCOC(=O)[C@]1(CC(=O)O)CCCC1=O	6%[11.4 µM]	2%[13.5 µM]	-9%	nt	nt
COc1ccc(-c2cn3nc(SCC(=O)Nc4cccc(C)c4C)ccc3n2)cc1	nt	nt	nt	nt	-7%[46 µM]
Cc1cccc(N(C(=O)Nc2ccccc2)C2=NCC(C)S2)c1 (stereo unspecified)	2%	-3%	18µM*	9	-6%
O=[N+]([O-])c1cc(Cl)ccc1-c1nc(-c2ccccc2)no1	-1%	-5%	14µM*	?	-7%
CC(OC(=O)/C=C/c1ccco1)C(=O)Nc1cccc([N+](=O)[O-])c1 (stereo unspecified)	-3%	?	?	-84*	-15%
CCC(=O)Nc1ccc2c(c1)C(=O)N(C)C2=O	2%	?	?	-26	0%
CCN(CC)c1ccc2cc(-c3nc4ccccc4n3C)c(=O)oc2c1	-3%	?	-23%	?	-10%
SMILES	ALOX12 inhib	ALDH1A1 block	HPGD block	PNC inhibitor	LMNA splice mod
O=C(Nc1ccc(Cl)cc1)Nc1ccc(S(=O)(=O)Nc2ncccn2)cc1	nt	-3%	nt	nt	nt
O=C(O)CC12C[C@H]3C[C@@H](CC(O)(C3)C1)C2	2%[11.4 µM]	2%[13.5 µM]	-9%	nt	nt
Cc1cccc(C)c1NC(=S)Nc1ccc(Cl)c(Cl)c1	nt	22µM*	nt	nt	19%[46 µM]
O=C(Cc1cccs1)N1CCN(c2ccc([N+](=O)[O-])cc2)CC1	nt	25µM*	nt	nt	nt
Cc1ccc(S(=O)(=O)CCc2nnc(NC(=O)CCl)s2)cc1C	nt	1µM*	nt	nt	?
N#CCCn1c(=S)[nH]c2ccccc21	-5%	?	14µM*	?	-1%
COc1cc2c(cc1OC)CN(CC(=O)NC(=O)NCc1ccccc1)CC2	nt	28µM*	nt	nt	?
O=[N+]([O-])c1ccc(N2CCN(C(=S)NC3CCCCC3)CC2)cc1	?	5µM*	-21%	-10	14%
N=c1ccn2c(n1)O[C@@H]1[C@@H](O)[C@H](CO)O[C@H]12	-4%	nt	nt	nt	?
CN(C)CCC(=O)c1cccc(Br)c1	nt	0.04µM*	nt	nt	nt
COC(=O)c1cc(-c2ccccc2)sc1N	-20%	?	28µM*	1	3%
Cn1c(SCC(=O)c2ccc(-c3ccccc3)cc2)nnc1-c1ccco1	3%	10µM*	-22%	?	-11%
COc1ccccc1-n1c(CNC(=O)COc2ccccc2)n[nH]c1=S	4%	2.2µM*	?	1	-5%
O=C(Oc1ccnc2cc(Cl)ccc12)N1CCCCCC1	-8%	5µM*	32µM*	?	?
CCCCC(=O)Nc1ccc(C(=O)N2CCCC(C(=O)OCC)C2)cc1 (stereo unspecified)	5%	?	14µM*	31	-10%
Cn1cc(CN2CCc3ccccc3C2)c2ccccc21	-3%	14µM*	-16%	-17	-18%
COc1ccc(-c2nc3cnc(N4CCNCC4)nc3n(CCC#N)c2=O)cc1	0%	?	-28%	nt	nt
Cc1ccccc1NN1C(=O)C=CC1=O	2%	4%	-2%	?	0%
O=C(N/N=C/c1ccc(F)cc1)c1ccccc1	nt	8%	nt	nt	10%[46 µM]
